Only some compounds are listed: those with a hit (about 9.5% of all), similar ones and a draw of the others.
Tau fibril FP = inhibitors of human tau fibril formation; Potency, µM (series often up to 57.7 µM), for the others: top-dose activity, negative = inhibition, most hits filed as inhibitors; K18 P301L tau heparin fibrillization, Alexa594 FP, 6 h; AID 1468; 0.39% of 280,000 active; P10636; further: nearly all actives have a fitted effect of over 55% in size
Target sequence (P10636 561-689 P618L limits assumed): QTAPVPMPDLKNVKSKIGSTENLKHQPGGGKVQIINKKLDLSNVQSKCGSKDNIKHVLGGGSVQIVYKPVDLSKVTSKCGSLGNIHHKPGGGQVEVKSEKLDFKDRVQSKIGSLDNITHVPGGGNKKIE
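Human K18 P301L fragment (15 uM unlabeled plus 0.24 uM Alexa 594-labeled) in 100 mM sodium acetate pH 7 with compound, aggregation induced by 20 uM heparin for 6 hr at 37 C. ThT (30 uM) added for 1 hr, then Alexa 594 FP read.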
ALDH1A1 block = ALDH1A1 (human) enzyme inhibition; P00352; Purified ALDH1A1, NADH fluorescence, propionaldehyde substrate; Potency, µM (titrated, usually from 75.3 µM), without a hit: at the top dose activity, negative = inhibition, usual class: inhibitors; 7.3% of 220,000 active; active means well fitted inhibition curve with a large enough effect, not every such curve was filed as active; inconclusive means small, poorly fitted or top-dose-only effect, or another doubt; inactive means no such curve, though single readings can be large or run the other way;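 further: plate controls were no enzyme wells and a reference inhibitor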
Target sequence (P00352 whole entry, looked up): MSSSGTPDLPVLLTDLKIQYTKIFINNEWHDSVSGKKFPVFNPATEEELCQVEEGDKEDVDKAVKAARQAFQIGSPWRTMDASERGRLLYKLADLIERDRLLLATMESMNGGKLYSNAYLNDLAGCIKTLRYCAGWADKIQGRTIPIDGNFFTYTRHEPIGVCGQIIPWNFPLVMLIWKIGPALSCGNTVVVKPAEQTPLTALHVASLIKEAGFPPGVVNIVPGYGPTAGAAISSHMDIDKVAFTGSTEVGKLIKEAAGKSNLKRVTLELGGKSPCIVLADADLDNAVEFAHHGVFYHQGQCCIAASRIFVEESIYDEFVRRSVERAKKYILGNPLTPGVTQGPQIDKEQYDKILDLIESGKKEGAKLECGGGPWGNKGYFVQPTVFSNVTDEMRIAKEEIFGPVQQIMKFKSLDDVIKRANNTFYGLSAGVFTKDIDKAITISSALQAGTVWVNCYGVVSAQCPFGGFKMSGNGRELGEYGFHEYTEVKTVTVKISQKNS
HPGD inh = HPGD (human) dehydrogenase inhibition. Potency, µM, without a hit: top-dose activity change, negative = inhibition, most hits filed as inhibitors. 4.3% of 150,000 active. AID 894. purified HPGD, NADH fluorescence kinetic, PGE2 substrate; active means well fitted inhibition curve with a large enough effect, not every such curve was filed as active; inconclusive means small, poorly fitted or top-dose-only effect, or another doubt; inactive means no such curve, though single readings can be large or run the other way
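20 nM HPGD preincubated 15 min at room temperature with compound in 50 mM Tris-HCl pH 8, 0.01% Tween 20. Started with 1 mM NAD+ and 30 uM prostaglandin E2; NADH fluorescence (360/450 nm) read 5 times over 30-s intervals, last minus first.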
Tau fibril ThT = tau fibrillization inhibition (ThT binding); 2.1% of 270,000 active; P10636; recombinant tau K18 P301L, heparin-induced fibrillization, ThT fluorescence; Potency, µM (series often up to 57.4 µM), for inactives: at the highest dose activity, negative = inhibition, most hits filed as inhibitors; further: nearly all actives have a fitted effect of over 55% in size
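Heparin-induced fibrillization of the P301L-mutant K18 repeat-domain fragment of human tau was followed by ThT binding in quantitative high-throughput format.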
NPSR antag = neuropeptide S receptor (human) antagonism, cAMP. CHO-NPSR cells, cAMP TR-FRET, antagonist mode. Potency, µM (series often up to 38.3 µM), for the others: top-dose activity change, negative = inhibition, actives largely listed as inhibitors. 1% of 220,000 active; further: nearly all actives have a fitted effect of over 50% in size
Tau fluor cs = counter-screen for tau fibril formation inhibitors. 0.93% of 280,000 active. Potency, µM (top dose mostly 57.7 µM), for the others: at the highest dose activity change, negative = decrease. tau K18 P301L (four-repeat tau fragment) Alexa594 fluorescence, heparin fibrillization; further: nearly all actives have a fitted effect of over 55% in size
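Human K18 P301L tau (15 uM unlabeled plus 0.24 uM Alexa 594-labeled, final) in 100 mM sodium acetate pH 7 was mixed with compound and 20 uM heparin and incubated 6 hr at 37 C.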
An asterisk follows results filed as active; ? = inconclusive; · = no result given; [ ] = remark or other dose. Unless noted, the call rests on the fitted dose curve; in most records, active means well fitted curve in the direction sought with a large enough effect; inconclusive means small, poorly fitted or top-dose-only effect, or another doubt; inactive means no such curve, though single readings can be large; an effect the other way counts as inactive or inconclusive. Unless noted, on the % scale 0 is the no-effect control and ±100 the full control effect; potency means the concentration at half of the fitted maximal effect.

SMILES | Tau fibril FP | ALDH1A1 block | HPGD inh | Tau fibril ThT | NPSR antag | Tau fluor cs
O=C(N/N=C/c1c(Cl)cccc1Cl)c1n[nH]c2c1CCCC2 | -3% | -3% | 4µM* | 1% | 0% | -4%
CCc1cc(=O)oc2cc(C)cc(OCC(C)=O)c12 | -4% | · | · | -6% | -19% | -10%
COc1ccc(OCC(=O)c2c(O)c3ccccc3oc2=O)cc1 | -6% | ? | 22µM* | ? | 0%[46.1 µM] | -17%
Cc1cc(C)nc(/N=c2/ssnc2Cl)c1 | 8.9µM* | 4µM* | 13µM* | 4µM* | -29%[46.1 µM] | -21%
O=C1CN(C(=O)/C=C/c2ccc(Cl)cc2)c2ccccc2N1 | 5% | -12% | · | -8% | -12% | -9%
O=C(c1ccco1)N1CCC(N2CCN(c3ccccc3)CC2)CC1 | -1% | · | · | · | 11% | 0%
COCCNC(=O)/C(C#N)=C1\N=C(N)c2ccccc21 | 2% | ? | 14µM* | -6% | -12% | -3%
O=C(NC1CCCCC1)c1ccccc1NC(=S)NC(=O)C1CCC1 | 8% | 1% | -10% | -5% | 6% | -1%
Cc1ccc(C(=O)/C=C\C(=O)c2ccc(C)cc2)cc1 | -2% | 7.1µM* | 2.2µM* | -10% | ? | -7%
COc1ccc(-c2cc([C@H]3[C@@H]4C=CCC[C@@]4(C)C(=O)N3Cc3ccccc3)ccc2F)cc1OC | 11% | · | · | -10% | ? | 5%
CNC(=O)c1cc(Cl)c(OC)c(OC)c1 | -4% | 22µM* | ? | -3% | 15% | -6%
CCNc1ccc(Br)cc(C(=O)/C=C/c2ccc3c(c2)OCO3)c1=O | ? | 18µM* | ? | 11µM* | -13%[46.1 µM] | ?
COC(=O)C/C=C\[C@@H](C)[C@@H](/C=N\O[C@@H]1O[C@H](COC(C)=O)[C@H](OC(C)=O)[C@H](OC(C)=O)[C@H]1OC(C)=O)OC | -2%[11.6 µM] | -1%[13.5 µM] | · | -4%[11.5 µM] | · | -6%[11.6 µM]
Clc1ccc(CSc2ncccn2)cc1 | 2% | -6% | -28% | 1% | -9%[46.1 µM] | -3%
COc1ccc(O)c(N)c1 | 11µM* | 25µM* | · | 4.5µM* | -8% | 13µM*[quencher]
Cc1ccc(Sc2c(O)c3ccccc3n(C)c2=O)cc1 | 4% | -6% | -9% | 1% | -23% | 6%
Cc1cc(/C=C2\NC(=S)NC2=O)c(C)n1-c1cccnc1 | -4% | 23% | · | -12% | 5% | 6%
O=C(Nc1cccnc1)c1ccccc1F | 3% | 9% | -9% | -10% | 6%[46.1 µM] | -3%
Cc1cc(C)cc(NS(=O)(=O)c2ccc3[nH]cc(C(=O)N4CCCCCC4)c(=O)c3c2)c1 | -6% | · | · | 0% | · | -14%
CC1CN(C(=O)N2CCC(C(=O)NC3CCCCCC3)CC2)c2cc(Cl)ccc2O1 (stereo unspecified) | ? | · | · | 20µM* | · | ?
NCC1O[C@@H](O[C@H]2C(O)C(O[C@@H]3C(O[C@H]4OC(CO)C(O)C(O)C4N)C(N)CC(N)[C@H]3O)O[C@@H]2CO)C(N)C(O)C1O (stereo partly specified) | -5% | 4% | 2% | -3% | · | -9%
O=C(Nc1ccc(S(=O)(=O)N2CCc3ccccc32)cc1)c1ccc2c(c1)OCO2 | ? | 18µM* | -8% | 7% | -16%[46.1 µM] | ?
Cn1ccnc1SCC(=O)Nc1ccc2nc(SCC(=O)NC3CC3)sc2c1 | -3% | 3.5µM* | 14µM* | ? | -6%[46.1 µM] | -21%
O=C(COC(=O)c1ccc([N+](=O)[O-])s1)NCc1ccc(F)cc1 | -1% | 7.1µM* | -1% | -7% | 9% | -10%
CCC1(C)Cc2c(sc(NC(=S)NC(=O)c3ccccc3)c2C#N)CO1 (stereo unspecified) | 5% | ? | 7.9µM* | -16% | 1% | -16%
SMILES | Tau fibril FP | ALDH1A1 block | HPGD inh | Tau fibril ThT | NPSR antag | Tau fluor cs
COc1cc(SC#N)ccc1N=Cc1c(C)[nH]n(-c2cccc3ccccc23)c1=O | ? | 0.45µM* | ? | 7.9µM* | -11%[46.1 µM] | -17%
COC(=O)CSC1=NS(=O)(=O)c2ccccc21 | -9% | -6% | 22µM* | -15% | -22%[46.1 µM] | -8%
CC(C)(O)C(=O)O | · | ? | -10% | · | · | ·
CC(=O)c1cccc(Nc2ccc3cc(S(=O)(=O)N4CCCC4)ccc3n2)c1 | ? | · | · | 6% | · | ?
S=c1[nH]nc(Nc2ccccc2Cl)s1 | -15% | 1.4µM* | · | ? | -9% | -13%
CCOC(=O)CSC1=NC(=O)/C(=C\c2ccc(Cl)cc2)S1 | -7% | 20µM* | 2.2µM* | 4% | -3%[46.1 µM] | 2%
COc1ccc(C(=O)NCCN2C(=O)S/C(=C\c3cccnc3)C2=O)cc1[N+](=O)[O-] | -3% | · | · | ? | -1%[7.67 µM] | -13%
COc1ccccc1OCCSc1nc(C)c(Cc2ccccc2)c(=O)[nH]1 | 6% | · | · | · | -1% | 12%
O=C(O)c1ccc(CNCc2ccccc2Cl)s1 | 3% | · | · | 11% | · | 8%
COc1ccccc1N1CCN(c2nc3ccccc3n3cnnc23)CC1 | 13% | · | · | ? | · | -28%
O=C(COC(=O)c1ccc2c(c1Cl)C(=O)c1ccccc1C2=O)NC1CC1 | 11% | ? | 7.9µM* | ? | 0% | ?
O=C1CC(N2CCN(c3ccccn3)CC2)C(=O)N1c1ccc(Cl)cc1 (stereo unspecified) | 2% | 25µM* | · | -12% | -4% | -16%
COC(=O)C1=C(C(=O)OC)[C@@H]2N(C)c3ccc(OC)cc3[C@@]23C[C@@H](C(=O)OC)N(S(=O)(=O)c2ccc(C#N)cc2)C3=N1 | 5%[11.6 µM] | 4%[13.5 µM] | 1% | -4%[11.5 µM] | · | -13%[11.6 µM]
Cc1cc(C(=O)CSc2nnnn2-c2ccccc2)c(C)n1-c1ccc2c(c1)OCO2 | -1% | 0.25µM* | -19% | ? | -20% | ?
COc1cc(/C=N/NC(=O)c2cccc([N+](=O)[O-])c2)ccc1OCc1ccccc1 | ? | ? | ? | ? | ? | 11µM*[quencher]
CC(=O)N/N=C(\C)CC(=O)Nc1cccc2c1CCCC2 | -3% | -2% | · | -2% | 10% | 1%
CC(=O)c1c(C)[nH]c(C2=NNC(=NC(C)(C)C)SC2)c1C | ? | 11µM* | · | ? | 0% | -27%
CCc1nc(NCc2ccc3c(c2)OCO3)c2oc3ccccc3c2n1 | -6% | 13µM* | -11% | -20% | -21%[46.1 µM] | -24%
CCOC(=O)c1cccc(NC(=O)NCc2ccc3c(c2)CCN3C(=O)CC)c1 | ? | · | · | ? | · | 18µM*[quencher]
COc1ccc(/C(C#N)=C/c2ccccn2)cc1 | -5% | · | · | ? | 40% | -26%
CCN(CC)c1ccc(-n2cc3c(=O)n(C)c(=O)n(C)c3c2)cc1 | 6% | ? | ? | 5µM* | -8%[46.1 µM] | ?
